Inconclusive results are not listed. Entries that show only a call come without a potency. Active and inactive are the calls of the source. Calls come from the whole dose curve; as a rule, active = well fitted cell-killing curve with a large enough effect in the repeat runs; inconclusive = weak or mixed curves, or effect the other way; inactive = flat fitted curve, though single readings scatter.
How the values were obtained:
[1] = cAMP Responsive Elements (CRE) small molecule antagonists, cell-based qHTS assay: qHTS cell viability counter screen (AID 2060913); note: nearly all actives have a fitted effect of over 40% in size
How it was run: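 Steps: cells plated and held 18 hrs at 37 C/5% CO2; compounds and NKH477 (0.25 uM final) added; 3 hrs incubation; reporter substrate read; CellTiter-Glo added to measure cytotoxicity by luminescence.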

[2] = cAMP Responsive Elements (CRE) small molecule agonists, cell-based qHTS assay: qHTS cell viability counter screen (AID 2060914); note: nearly all actives have a fitted effect of over 50% in size
How it was run: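 In the same wells as the reporter read, viability of CRE-bla HEK 293T cells was quantified by CellTiter-Glo luminescence after a 3 h compound exposure.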
Potency is the fitted concentration of half-maximal effect.

| Compound | Potency [1] | Potency [2] |
| --- | --- | --- |
| Cc1nc(-c2ccc(Cl)cc2)oc1COC(C)(C)C(=O)O | inactive | inactive |
| COc1ccc(NC(C)=O)cc1N | inactive | inactive |
| CC(=O)/C=C/C1C(C)=CCCC1(C)C (stereo not given) | inactive | inactive |
| CC(C)(C)CC(C)(C)c1ccccc1O | 61.4 µM (active) | 61.4 µM (active) |
| CC(=O)OC(C)=O | inactive | inactive |

From PubChem BioAssay (Tox21)
